Tau fibril FP: qHTS for Inhibitors of Tau Fibril Formation, Fluorescence Polarization. AID 1468, 2008. K18 P301L tau heparin fibrillization, Alexa594 FP, 6 h. 280,000 compounds, 0.39% hits. Potency, µM (titrated, usually from 57.7 µM), for inactives: top-dose activity, negative = inhibition, most hits filed as inhibitors; also: nearly all actives have a fitted effect of over 55% in size
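Compound effects on tau fibrillization are measured by Alexa 594 fluorescence polarization (ex 555, em 632 nm). K18 P301L tau is used at 15 uM with 0.24 uM labeled tracer, and 20 uM heparin induces aggregation over 6 hr at 37 C.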
Tau fluor cs: Counterscreen qHTS for Inhibitors of Tau Fibril Formation, Fluorescence Polarization | 280,000 compounds, 0.93% hits | Potency, µM (doses to about 57.7 µM), for inactives: at the top dose activity change, negative = decrease | tau K18 P301L Alexa594 fluorescence, heparin fibrillization; also: nearly all actives have a fitted effect of over 55% in size
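Human tau K18 P301L (15 uM unlabeled, 0.24 uM Alexa 594-labeled) in 100 mM sodium acetate pH 7 with 20 uM heparin, 6 hr at 37 C. ThT 30 uM added, 1 hr ambient; Alexa 594 FP and total fluorescence read at 555/632 nm.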
Tau fibril ThT: qHTS for Inhibitors of Tau Fibril Formation, Thioflavin T Binding; Microtubule-associated protein tau (Homo sapiens), P10636; recombinant tau K18 P301L (four-repeat tau fragment), heparin-induced fibrillization, ThT fluorescence; Potency, µM (series often up to 57.4 µM), without a hit: at the top dose activity, negative = inhibition, usual class: inhibitors; 270,000 compounds, 2.1% hits; AID 1460, 2008; also: nearly all actives have a fitted effect of over 55% in size
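Heparin-induced fibrillization of the P301L-mutant K18 repeat-domain fragment of human tau was followed by ThT binding in quantitative high-throughput format.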
HPGD block: qHTS Assay for Inhibitors of HPGD (15-Hydroxyprostaglandin Dehydrogenase); AID 894, 2007; 150,000 compounds, 4.3% hits; Potency, µM, inactives show top-dose activity change, negative = inhibition, hits mostly inhibitors; purified HPGD, NADH fluorescence kinetic, PGE2 substrate; active = well fitted inhibition curve with a large enough effect, not every such curve was filed as active; inconclusive = small, poorly fitted or top-dose-only effect, or another doubt; inactive = no such curve, though single readings can be large or run the other way
Target sequence (P15428 whole entry, looked up): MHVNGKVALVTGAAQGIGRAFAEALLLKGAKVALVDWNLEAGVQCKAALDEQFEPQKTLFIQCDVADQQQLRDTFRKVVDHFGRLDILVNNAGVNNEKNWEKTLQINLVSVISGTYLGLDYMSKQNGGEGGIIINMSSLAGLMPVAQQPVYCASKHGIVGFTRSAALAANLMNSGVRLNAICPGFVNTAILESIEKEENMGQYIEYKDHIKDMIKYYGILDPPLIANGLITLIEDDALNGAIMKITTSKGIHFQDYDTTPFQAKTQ
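NADH formation kinetics: reaction with 30 uM PGE2 and 1 mM NAD+ (final), 20 nM enzyme, Tris-HCl pH 8 with Tween 20, after 15 min compound preincubation at room temperature. Fluorescence change, last versus first of five reads.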
NPSR antag: qHTS Assay for Antagonists of the Neuropeptide S Receptor: cAMP Signal Transduction; Potency, µM (titrated, usually from 38.3 µM), inactives show top-dose activity change, negative = inhibition, usual class: inhibitors; 220,000 compounds, 1% hits; Q6W5P4; CHO-NPSR cells, cAMP TR-FRET, antagonist mode; also: nearly all actives have a fitted effect of over 50% in size
Target sequence (Q6W5P4 whole entry, looked up): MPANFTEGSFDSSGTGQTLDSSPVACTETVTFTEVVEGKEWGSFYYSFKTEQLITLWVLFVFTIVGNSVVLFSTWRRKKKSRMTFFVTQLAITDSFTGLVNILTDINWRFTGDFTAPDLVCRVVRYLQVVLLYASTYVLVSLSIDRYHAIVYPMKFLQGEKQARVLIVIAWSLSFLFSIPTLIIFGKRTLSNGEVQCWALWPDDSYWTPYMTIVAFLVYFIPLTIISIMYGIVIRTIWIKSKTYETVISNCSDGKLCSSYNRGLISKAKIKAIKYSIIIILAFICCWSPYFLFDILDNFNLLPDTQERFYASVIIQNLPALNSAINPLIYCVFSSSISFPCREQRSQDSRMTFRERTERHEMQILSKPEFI
ALDH1A1 inh: qHTS Assay for Inhibitors of Aldehyde Dehydrogenase 1 (ALDH1A1). AID 1030, 2008. Purified ALDH1A1, NADH fluorescence, propionaldehyde substrate. Potency, µM (titrated, usually from 75.3 µM), for inactives: at the top dose activity, negative = inhibition, actives largely listed as inhibitors. 220,000 compounds, 7.3% hits; active = well fitted inhibition curve with a large enough effect, not every such curve was filed as active; inconclusive = small, poorly fitted or top-dose-only effect, or another doubt; inactive = no such curve, though single readings can be large or run the other way;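 also: plate controls were no enzyme wells and a reference inhibitor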
Active calls of the source: *; ? = inconclusive; . = no result given; [ ] = another dose, or the depositor's remark. Most compounds without a hit are left out; they make up all but 9.5% or so of the library. Unless noted, calls follow the shape of the dose curve; as a rule, active = well fitted curve in the direction sought with a large enough effect; inconclusive = small, poorly fitted or top-dose-only effect, or another doubt; inactive = no such curve, though single readings can be large; an effect the other way counts as inactive or inconclusive. Unless noted, % is scaled to controls: 0 for no effect and ±100 for the full control effect; potency is read from the fitted curve at half-maximal effect.

SMILES	Tau fibril FP	Tau fluor cs	Tau fibril ThT	HPGD block	NPSR antag	ALDH1A1 inh
COc1cccc(C(=O)Nc2ccc(S(=O)(=O)N(Cc3ccccc3)c3ccccc3)cc2)c1	10µM*	?	1%	.	.	.
Cc1cccc(NC(=O)/C(=C/c2cccc([N+](=O)[O-])c2)NC(=O)c2cccs2)c1	7%	-7%	11%	-6%	0%[46.1 µM]	11%
CCCN1C(=O)/C(=C\C=C2/C=CN(CC)c3ccccc32)SC1=S	16%	-7%	-9%	-15%	2µM*	5µM*
CCN(c1ccccc1)S(=O)(=O)c1ccc(NC(=S)NC(=O)c2cccs2)cc1	?	?	-11%	-21%	?	6.3µM*
COc1ccc(OC)c(C2CC(=O)N3CN(c4cccc(Cl)c4C)CSC3=C2C#N)c1 (centres undefined)	32µM*	?	28µM*	7.9µM*	-11%[46.1 µM]	3.2µM*
CCSc1oc(-c2ccco2)nc1S(=O)(=O)c1ccccc1	-8%	-12%	-9%	-21%	-4%[46.1 µM]	?
COc1ccc(/C=C/C(=O)CC(=O)/C=C/c2cccc(O)c2OC)cc1O	-9%	8.9µM*[quencher]	1.3µM*	.	.	?
Cc1cc2c(NC(=O)Nc3ccc(C(F)(F)F)cc3)cccc2nn1	28µM*	?	?	.	53%	.
Oc1ccc2ccccc2c1N=Nc1ccccn1	4%	?	5µM*	32µM*	7.9µM*	?
CN(c1cccc(Cl)c1)S(=O)(=O)c1cccc(C(=O)Nc2ccc3c(c2)CCC3)c1	?	-21%	13%	-20%	-30%	11µM*
O=C(O)/C=C/C(=O)Nc1ccccc1-c1ccccc1	3%	5%	10%	28µM*	2%[46.1 µM]	?
Cc1nc2c(-c3ccccc3)c(C)nn2c(C)c1CCC(=O)N1CCN(c2ccc(F)cc2)CC1	-2%	-23%	?	.	.	.
C(=N\Nc1nc2ccccc2[nH]1)/c1ccccn1	-9%	-23%	?	.	10µM*	5%
CN(C)Cc1ccc(C(C)(C)C)cc1-c1cc(C(C)(C)C)ccc1CN(C)C	.	.	.	-11%	.	-2%[13.5 µM]
Cc1cc(C)n(-c2nc3c(c(=O)[nH]c(=O)n3C)n2Cc2cccc(Br)c2)n1	-8%	0%	-5%	16µM*	-8%[46.1 µM]	0%
CCN(Cc1ccccc1)C(=O)c1ccc(Cl)cc1[N+](=O)[O-]	0%	-9%	-8%	.	-5%	-7%
O=[N+]([O-])c1cc([N+](=O)[O-])c2c(=Nc3ccccc3)n(-c3ccccc3)n(O)c2c1	?	16µM*[quencher]	14µM*	.	?	0.35µM*
CN(C)c1ccc(/C=C/C(=O)c2cccc(Br)c2)cc1	-1%	?	?	-29%	-14%[46.1 µM]	7.1µM*
CC/C(=N\NC(C)=O)c1ccc(OC(F)F)cc1	3%	2%	3%	.	17%	4%
COc1ccc(NC(=O)c2ccco2)cc1NC(=O)COc1cc(C)ccc1C(C)C	-6%	-24%	?	.	.	.
CC(=O)O[C@@H](C)C#C[Si](C)(C)c1ccccc1	0%	-2%	0%	-1%	.	5%
CCCc1cc(-c2[nH]ncc2-c2ccc3c(c2)OCCCO3)c(O)cc1OC	-13%	10µM*[quencher]	?	-30%	?	?
COc1cc(NC(=O)Cn2c(=O)n(-c3ccccc3)c(=O)c3c4c(sc32)CCCC4)cc(OC)c1	-5%	6%	?	.	.	.
O=[N+]([O-])c1ccc(/C([O-])=C(/C(=S)Nc2ccccc2F)[n+]2ccccc2)cc1	2%	-22%	?	.	-5%	?
COc1ccc(NC(=O)Cn2c(=O)n(Cc3nc(-c4ccccc4)no3)c(=O)c3ccccc32)cc1Cl	?	-6%	?	.	.	.
SMILES	Tau fibril FP	Tau fluor cs	Tau fibril ThT	HPGD block	NPSR antag	ALDH1A1 inh
NC(=O)N/N=C/c1sc(=O)n(-c2ccccc2)c1Cl	4%	-9%	.	.	4%	.
Cc1ccc(C)n1-c1ccc(C(=O)Nc2ccccc2)cc1	4%	-21%	?	16µM*	-4%	28µM*
CCOC(=O)c1c(-c2cccc3ccccc23)csc1NC(=O)C1C2CCC(O2)C1C(=O)O (centres undefined)	-10%	-4%	-17%	-11%	-25%	3%
CC1(C)CC(=O)C(C(c2ccco2)C2C(=O)CC(C)(C)CC2=O)C(=O)C1	?	-24%	28µM*	7.9µM*	-9%[46.1 µM]	?
Cc1ccc(NC(=O)CCNC(=O)c2ccc([N+](=O)[O-])cc2)cc1S(=O)(=O)N(C)C	0%	-15%	-11%	.	-2%	?
CC(C)CC(=O)NC(=S)NNC(=O)c1ccc(NC(=O)C2CCCCC2)cc1	0%	-19%	?	-17%	-9%	-5%
Cc1ccccc1Nc1oc(-c2ccccc2)nc1-c1ccccc1	-9%	-17%	-10%	?	.	?
CCOc1ccc(C(CC(=O)O)NC(=O)C(Sc2ccccc2)c2ccccc2)cc1 (centres undefined)	-2%	3%	-5%	.	-25%	1%
CCOC(=O)c1c(C)[nH]c(C)c1S(=O)(=O)N1CCCC(C(=O)NCc2cccc(OC)c2)C1 (centres undefined)	1%	-5%	7%	.	.	.
Cc1ccc(SCCC(=O)NC2CC2)cc1	4%	11%	5%	.	11%	5%
Cc1ccc(C2(O)CN(c3ccccc3C)C3=[N+]2CCS3)cc1 (centres undefined)	6%	-3%	-10%	-1%	-1%	20µM*
COc1ccccc1C(=O)NCCSc1c(C)[nH]c2ccccc12	3%	16µM*[quencher]	?	.	.	.
O=C(Nc1sc2c(c1C(=O)O)CCCCC2)c1ccco1	0%	-8%	?	18µM*	-21%[46.1 µM]	25µM*
CC(C)c1ccc(/C=C/C(=O)NCCC2=CCCCC2)cc1	-17%	-20%	?	-25%	-13%[46.1 µM]	4.5µM*
O=C(Nc1ccc(F)cc1)Nc1nnc(COc2ccccc2F)s1	14µM*	?	10%	.	-13%	-3%

Screens: PubChem, National Center for Advancing Translational Sciences (NCATS)
